Our source for the Potency and activation (H2AX phosphorylation) values is PubChem BioAssay (Tox21).

SMILES strings stand for the structures. Records with an inconclusive call do not appear. Entries that show only a call come without a potency. Active and inactive are the calls of the source. Unless noted, calls come from the whole dose curve.

The nature of one experiment: qHTS assay to identify small molecule agonists of the hypoxia (HIF-1) signaling pathway - cell viability counter screen (AID 1224844). Note: nearly all actives have a fitted effect of over 50% in size. The settings on record: HRE-bla ME-180 viability, CellTiter-Glo luminescence, 17 h; series mostly up to 76.8 µM. The method in brief: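 Multiplexed with the HRE beta-lactamase assay, this viability read used CellTiter-Glo luminescence (30 min, RT) on HRE-bla ME-180 cells treated 17 hrs with compounds in 0.5% dialyzed FBS medium.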
For orientation: qHTS replaces the single test concentration by a dilution series.
Consider `CCC(=O)C(=O)CC`, for which the Potency result is “inactive”.

For `CCc1ccc(Br)cc1`, the Potency result is “inactive”.

`Cc1cccc2cccnc12`: the Potency entry is “inactive”.

`Cc1c(F)c(N2CCNC(C)C2)cc2c1c(=O)c(C(=O)O)cn2C1CC1` (stereo unspecified): the Potency entry was “inactive”.

Take `O=C(/C=C/c1ccccc1)OC/C=C/c1ccccc1`: the Potency entry is “inactive”.

For the compound `Nc1nc(-c2ccccc2)cs1`, the Potency entry is “inactive”.

As for `CC(C)OC(=O)C(O)(CC(=O)O)CC(=O)O`, the Potency result is “inactive”.

In the case of `CCCCCCCC`, the Potency entry was “inactive”.

With `CCOc1ccc2ccccc2c1C(=O)N[C@@H]1C(=O)N2[C@@H]1SC(C)(C)[C@@H]2C(=O)O`, the Potency result was “inactive”.

As to `Cc1ccc(C(=O)O)cc1`, the Potency result is “inactive”.

As for `COc1cc(C)ccc1O`, the Potency entry was “inactive”.

For the compound `OC[C@H]1O[C@H](O[C@H]2O[C@H](CO)[C@@H](O)[C@H](O)[C@H]2O)[C@H](O)[C@@H](O)[C@@H]1O`, the Potency result was “inactive”.

For the compound `Cc1c(C)c2c(c(C)c1OC(=O)c1cccnc1)CC[C@@](C)(CCC[C@H](C)CCC[C@H](C)CCCC(C)C)O2`, the Potency result is “inactive”.

The nature of the next experiment: qHTS assay to identify small molecule agonists of H2AX (AID 1224845; active = well fitted activation curve with a large enough effect in the signal ratio in the repeat runs, not every such curve was filed as active; the % refers to the signal ratio). The settings on record: CHO-K1 phospho-H2AX Ser139 HTRF, 3 h; series mostly up to 154 µM. The method, boiled down:
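Wild-type CHO-K1 cells, plated overnight, exposed 3hr at 37C to 15 concentrations (0.76% DMSO final). Lysed, then HTRF anti-pH2AX (S139) cryptate and anti-H2AX-d2 antibodies, 24 hr room temperature; 665/620 nm emission read.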
For `O=C(O)c1cccc(C(F)(F)F)c1`, the Potency result is “inactive”.

With `O=C(O)CCN(C1(C(=O)NO)CCCC1)S(=O)(=O)c1ccc(Oc2ccc(F)cc2)cc1`, the Potency result was “inactive”.

As to `Cc1nc(-c2ccc(Cl)cc2)oc1COC(C)(C)C(=O)O`, the Potency entry was “inactive”.

For `O=C(O)c1cc(=O)c2ccccc2o1`, the Potency result is “inactive”.

As for `OCC(F)(F)F`, the Potency entry is “inactive”.

In the case of `Cc1cccc(C(=O)O)c1O`, the Potency result was “inactive”.

With `C=CC(C)(CCC=C(C)C)OC=O` (stereo unspecified), the Potency result was “inactive”.

Regarding `OC[C@@H](O)[C@@H](O)CO`, the Potency entry is “inactive”.

For `CCC(COC(=O)CCS)(COC(=O)CCS)COC(=O)CCS`, the Potency entry is “inactive”.

Turning to `Cc1cccc(C)c1NC(=O)c1ccc(N)cc1`, the Potency result is “inactive”.

Regarding `Cc1c(N)cccc1C(F)(F)F`, the Potency result was “inactive”.

Take `CCCCCCOC(=O)C(C)CC` (stereo unspecified): the Potency entry was “inactive”.

In the case of `C1CCC(SSC2CCCCC2)CC1`, the Potency entry was “inactive”.

Regarding `CC(C)Cn1cnc2c(N)nc3ccccc3c21`, the activation (H2AX phosphorylation) is -2.05% [at 31.6 µM] (inactive).

`CC(=O)c1ccc(C(C)=O)cc1`: the Potency entry was “inactive”.

For the compound `CC(C)(c1cc(Br)c(OCC(Br)CBr)c(Br)c1)c1cc(Br)c(OCC(Br)CBr)c(Br)c1` (stereo unspecified), the Potency entry is “inactive”.

`Clc1sc(Cl)c(Cl)c1Cl`: the Potency result was “inactive”.

As for `Cc1cc(-c2ccc(N=Nc3cc(S(=O)(=O)O)c4ccccc4c3N)c(C)c2)ccc1N=Nc1cc(S(=O)(=O)O)c2ccccc2c1N`, the Potency result is “inactive”.

For `CCCCCc1ccc(Cl)cc1`, the Potency entry is “inactive”.

`Cc1ccc(C)cc1`: the Potency result was “inactive”.

`Cc1ccc(-c2ccccc2)cc1`: the Potency result was “inactive”.

For `COc1cc(/C=C/c2ccccc2)oc(=O)c1`, the Potency entry was “inactive”.

On to `Cc1ccc(C(C)C)cc2c(C)ccc1-2`, for which the Potency result was “inactive”.

For the compound `CC(C)(C)C1CCC(=O)CC1`, the Potency entry is “inactive”.

For the compound `S=c1nccc[nH]1`, the Potency entry is “inactive”.

Take `CCC(=O)C(=O)CC`: the Potency entry is “inactive”.

For the compound `CCc1ccc(Br)cc1`, the Potency entry was “inactive”.

Consider `Cc1cccc2cccnc12`, for which the Potency result is “inactive”.

As for `Cc1c(F)c(N2CCNC(C)C2)cc2c1c(=O)c(C(=O)O)cn2C1CC1` (stereo unspecified), the Potency entry was “inactive”.

`O=C(/C=C/c1ccccc1)OC/C=C/c1ccccc1`: the Potency result was “inactive”.

With `Nc1nc(-c2ccccc2)cs1`, the Potency result was “inactive”.

As for `CC(C)OC(=O)C(O)(CC(=O)O)CC(=O)O`, the Potency result is “inactive”.

For the compound `CCCCCCCC`, the Potency entry is “inactive”.

Consider `CCOc1ccc2ccccc2c1C(=O)N[C@@H]1C(=O)N2[C@@H]1SC(C)(C)[C@@H]2C(=O)O`, for which the Potency result was “inactive”.

As to `Cc1ccc(C(=O)O)cc1`, the Potency entry was “inactive”.

For `COc1cc(C)ccc1O`, the Potency entry was “inactive”.

For `OC[C@H]1O[C@H](O[C@H]2O[C@H](CO)[C@@H](O)[C@H](O)[C@H]2O)[C@H](O)[C@@H](O)[C@@H]1O`, the Potency entry was “inactive”.

On to `Cc1c(C)c2c(c(C)c1OC(=O)c1cccnc1)CC[C@@](C)(CCC[C@H](C)CCC[C@H](C)CCCC(C)C)O2`, for which the Potency entry is “inactive”.
